Results taken from the supplement of paper PMC6992640.
± gives the standard deviation of the averaged measurements.

Columns and labels:
Test in all cases: cell viability (% of vehicle); higher = less cytotoxic
Conditions in all cases: 10 µM; 72 h
HCI01 = tested on: HCI01 (cells of a triple-negative basal-like breast cancer xenograft)
HCI03 = tested on: HCI03 (cells of an ER-positive luminal breast cancer xenograft)
HCI09 = tested on: HCI09 (cells of a triple-negative luminal androgen receptor type breast cancer xenograft)
HCI11 = tested on: HCI11 (cells of an ER-positive luminal breast cancer xenograft)
HCI13 = tested on: HCI13 (cells of an ER-positive luminal breast cancer xenograft)
HCI16 = tested on: HCI16 (cells of a triple-negative basal-like breast cancer xenograft)
UCD52 = tested on: UCD52 (cells of a triple-negative basal-like breast cancer xenograft)
WHIM2 = tested on: WHIM2 (cells of a triple-negative basal-like breast cancer xenograft)
WHIM30 = tested on: WHIM30 (cells of a triple-negative basal-like breast cancer xenograft)
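Note: PDX cells carrying CMV promoter-driven luciferase, viability read as total photon flux per second by IVIS imaging following D-luciferin, vehicle control 0.1% DMSO.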

| Structure (SMILES) | cell viability (HCI01) | cell viability (HCI03) | cell viability (HCI09) | cell viability (HCI11) | cell viability (HCI13) | cell viability (HCI16) | cell viability (UCD52) | cell viability (WHIM2) | cell viability (WHIM30) |
| --- | --- | --- | --- | --- | --- | --- | --- | --- | --- |
| Cn1c(=O)c2c(ncn2CC2OCCO2)n(C)c1=O [Doxofylline] | 110 ± 27 | 117 | 95.6 ± 12 | 100 | 82.8 ± 4.8 | 105 | 96.4 ± 3.6 | 102 ± 11 | 100 ± 9 |
| NS(=O)(=O)c1cc(C(=O)O)c(NCc2ccco2)cc1Cl [Furosemide] | 108 ± 7.4 | 126 | 98.4 ± 8.6 | 105 | 89.1 ± 17 | 94.5 | 83.56 ± 0.16 | 98.3 ± 1.4 | 78.9 ± 6.2 |
| COc1ccccc1Oc1c(NS(=O)(=O)c2ccc(C(C)(C)C)cc2)nc(-c2ncccn2)nc1OCCO [Bosentan] | 110 ± 16 | 95.1 | 71.1 ± 21 | 86.4 | 83.7 ± 5.7 | 104 | 111 ± 2.8 | 114 ± 36 | 114 ± 3.2 |
| NC1CN(c2c(F)cc3c(=O)c(C(=O)O)cn(C4CC4F)c3c2Cl)CC12CC2.O (stereo not drawn) [Sitafloxacin Hydrate] | 83.3 ± 48 | 95.5 | 111 ± 13 | 90.5 | 116.6 ± 0.93 | 122 | 88.8 ± 9.9 | 95.6 ± 27 | 119 ± 4.7 |
| CC(C)OC(=O)C(C)NP(=O)(OCC1OC(n2ccc(=O)[nH]c2=O)C(C)(F)C1O)Oc1ccccc1 (stereo not drawn) | 85.3 ± 7.8 | 103 | 79.3 ± 11 | 79.5 | 82.5 ± 5.5 | 141 | 84.26 ± 0.3 | 104 ± 7 | 120 ± 5 |
| C=C1c2cccc(O)c2C(O)=C2C(=O)C3(O)C(O)=C(C(N)=O)C(=O)C(N(C)C)C3C(O)C12.Cl (stereo not drawn) [Methacycline HCl] | 114 ± 4.2 | 128 | 104 ± 5.9 | 81.8 | 140 ± 12 | 158 | 111 ± 5.5 | 94.3 ± 2 | 121 ± 2.4 |
| C#CCC(Cc1cnc2nc(N)nc(N)c2n1)c1ccc(C(=O)NC(CCC(=O)O)C(=O)O)cc1 (stereo not drawn) [Pralatrexate] | 134 ± 15 | 117 | 102 ± 11 | 115 | 157 ± 27 | 103 | 110 ± 8.8 | 121 ± 10 | 117 ± 4.2 |
| CC(C(=O)[O-])c1cccc(Oc2ccccc2)c1.CC(C(=O)[O-])c1cccc(Oc2ccccc2)c1.[Ca+2] (stereo not drawn) [Fenoprofen Calcium] | 112 ± 34 | 100 | 101 ± 7.6 | 94.3 | 121 ± 16 | 105 | 83 ± 3.5 | 98.7 ± 7.4 | 169 ± 11 |
| Cn1cnc([N+](=O)[O-])c1Sc1ncnc2nc[nH]c12 [Azathioprine] | 98.2 ± 32 | 119 | 106 ± 26 | 87 | 65 ± 8.7 | 151 | 129 ± 18 | 71.1 ± 10 | 110 ± 8.8 |
| CC(=O)[N-]S(=O)(=O)c1ccc(N)cc1.[Na+] [Sulfacetamide Sodium] | 98.2 ± 1.3 | 86.1 | 87.3 ± 15 | 104 | 96.8 ± 5.9 | 79.7 | 72.9 ± 1.1 | 85.757 ± 0.01 | 109 ± 3.1 |
| NCC1OC(OC2C(CO)OC(OC3C(O)C(N)CC(N)C3OC3OC(CO)C(O)C(O)C3N)C2O)C(N)C(O)C1O.O=S(=O)(O)O (stereo not drawn) [Paromomycin Sulfate] | 125 ± 32 | 133 | 88.3 ± 10 | 95 | 86.8 ± 14 | 129 | 91.82 ± 0.62 | 131 ± 48 | 111 ± 8 |
| C[C@H]1COc2c(N3CCN(C)CC3)c(F)cc3c(=O)c(C(=O)O)cn1c23 [Levofloxacin] | 102 ± 26 | 109 | 88 ± 17 | 89.6 | 124 ± 50 | 123 | 88.7 ± 1.4 | 104 ± 12 | 132 ± 2.4 |
| CCOc1cc(CC(=O)NC(CC(C)C)c2ccccc2N2CCCCC2)ccc1C(=O)O (stereo not drawn) [Repaglinide] | 88 ± 1.1 | 131 | 117 ± 15 | 111 | 80.3 ± 12 | 118 | 80.672 ± 0.07 | 96.8 ± 5.5 | 126 ± 18 |
| CC(C)(C)N.CCCC(NC(C)C(=O)N1C(C(=O)O)CC2CCCCC21)C(=O)OCC (stereo not drawn) [Perindopril Erbumine] | 84.9 ± 13 | 101 | 95.1 ± 11 | 93.5 | 129 ± 5.6 | 108 | 72.44 ± 0.41 | 98.2 ± 1.5 | 114 ± 28 |
| CC12CCC(O)CC1=CCC1C2CCC2(C)C(c3cccnc3)=CCC12 (stereo not drawn) [Abiraterone] | 138 ± 7.1 | 168 | 86.1 ± 4.6 | 76.6 | 145 ± 42 | 111 | 94.1 ± 9.2 | 131 ± 6.1 | 156 ± 22 |
| CC(=O)c1c(C)c2cnc(Nc3ccc(N4CCNCC4)cn3)nc2n(C2CCCC2)c1=O.Cl | 134 ± 73 | 141 | 86.1 ± 9.9 | 152 | 110 ± 31 | 114 | 82.86 ± 0.55 | 88.8 ± 7.7 | 132 ± 6.1 |
| [O-][n+]1cccc(CO)c1 [Mepiroxol] | 117 ± 13 | 119 | 105.2 ± 0.98 | 103 | 99.24 ± 0.22 | 97 | 90.9 ± 8.7 | 95.7 ± 9.9 | 139 ± 26 |
| COc1cc(Nc2ncc(F)c(Nc3ccc4c(n3)N(COP(=O)([O-])[O-])C(=O)C(C)(C)O4)n2)cc(OC)c1OC.[Na+].[Na+] [R788 disodium] | 86.4 ± 12 | 76.8 | 95.4 ± 11 | 86.8 | 86.4 ± 11 | 64.5 | 58 ± 4 | 79.4 ± 16 | 91.9 ± 3.2 |
| CCOC(=O)[C@H](CCc1ccccc1)N[C@@H](C)C(=O)N1[C@H](C(=O)O)C[C@H]2CCCC[C@@H]21 [Trandolapril] | 121 ± 2.9 | 148 | 115 ± 11 | 98.7 | 124 ± 12 | 130 | 112 ± 20 | 109 ± 14 | 174 ± 15 |

| Structure (SMILES) | cell viability (HCI01) | cell viability (HCI03) | cell viability (HCI09) | cell viability (HCI11) | cell viability (HCI13) | cell viability (HCI16) | cell viability (UCD52) | cell viability (WHIM2) | cell viability (WHIM30) |
| --- | --- | --- | --- | --- | --- | --- | --- | --- | --- |
| CC(=O)Nc1ncc([N+](=O)[O-])s1 [Nithiamide] | 112 ± 16 | 159 | 106 ± 6.2 | 105 | 67.5 ± 5.2 | 133 | 109 ± 6.1 | 117 ± 13 | 91.3 ± 2 |
| CC1C=CC=CC=CC=CC=CC=CC=CC(OC2OC(C)C(O)C(N)C2O)CC2OC(O)(CC(O)CC(O)C(O)CCC(O)CC(O)CC(=O)OC(C)C(C)C1O)CC(O)C2C(=O)O (stereo not drawn) [Amphotericin B] | 108 ± 19 | 116 | 105 ± 2.6 | 109 | 107 ± 18 | 107 | 82.2 ± 5.4 | 95.2 ± 23 | 127 ± 1.4 |
| Cc1ccc(-c2cc(C(F)(F)F)nn2-c2ccc(S(N)(=O)=O)cc2)cc1 [Celecoxib] | 139 ± 24 | 110 | 94.7 ± 7.4 | 94.4 | 94 ± 2.9 | 112 | 70.1 ± 3.8 | 93.3 ± 12 | 100.5 ± 1 |
| CO/N=C(\C(=O)N[C@@H]1C(=O)N2C(C(=O)O)=C(CSc3nc(=O)c(O)nn3C)CS[C@H]12)c1csc(N)n1 [Ceftriaxone Sodium Trihydrate] | 148 ± 45 | 111 | 98.6 ± 26 | 101 | 77.6 ± 1.9 | 125 | 106 ± 1.4 | 130 ± 13 | 109 ± 2.1 |
| CN1CCCC[C@H]1CCN1c2ccccc2Sc2ccc(S(C)=O)cc21.O=S(=O)(O)c1ccccc1 (stereo partly drawn) [Mesoridazine Besylate] | 115 ± 9.3 | 77.9 | 132 ± 60 | 98.2 | 122 ± 10 | 106 | 95.9 ± 8.8 | 85.8 ± 21 | 103 ± 7.5 |
| Cn1c(=O)cc(N2CCCC(N)C2)n(Cc2ccccc2C#N)c1=O (stereo not drawn) [Alogliptin (SYR-322)] | 118 ± 5.8 | 112 | 89.5 ± 8.9 | 112 | 115 ± 26 | 113 | 108.86 ± 0.059 | 114 ± 9.2 | 117 ± 6.7 |
| O=C(O)C1=COC(OC2OC(CO)C(O)C(O)C2O)C2C(CO)=CCC12 (stereo not drawn) [Geniposidic acid] | 99.5 ± 9.7 | 150 | 93.7 ± 17 | 95.6 | 107 ± 12 | 110 | 99.8 ± 10 | 94.3 ± 6 | 143.2 ± 0.61 |
| COc1cc(OC)c(C=CS(=O)(=O)Cc2ccc(OC)c(NCC(=O)[O-])c2)c(OC)c1.[Na+] | 126.6 ± 0.39 | 111 | 112 ± 11 | 99.6 | 40.1 ± 4.7 | 115 | 117 ± 20 | 73.9 ± 14 | 112 ± 16 |
| O=c1ccn(C2OC(CO)C(O)C2O)c(=O)[nH]1 (stereo not drawn) [Uridine] | 106 ± 10 | 115 | 100.8 ± 0.17 | 100 | 103 ± 21 | 104 | 85.6 ± 2.8 | 89.7 ± 4.7 | 131 ± 9.8 |
| CS(=O)(=O)c1ccc(C(=O)Nc2ccc(Cl)c(-c3ccccn3)c2)c(Cl)c1 [GDC-0449 (Vismodegib)] | 109 ± 40 | 94.4 | 69.5 ± 20 | 104 | 105 ± 7.7 | 83.4 | 67.1 ± 1.8 | 111 ± 5.5 | 133 ± 2.4 |
| NC1CCCCC1N.O=C([O-])C(=O)[O-].[Pt+2] (stereo not drawn) [Oxaliplatin] | 97.5 ± 3.3 | 108 | 75.7 ± 30 | 114 | 89 ± 12 | 118 | 137 ± 9.3 | 108 ± 14 | 154 ± 2 |
| COc1c(C)c2c(c(O)c1CC=C(C)CCC(=O)O)C(=O)OC2 [Mycophenolic acid] | 99.5 ± 27 | 93.3 | 77.8 ± 17 | 75.1 | 102 ± 9.5 | 104 | 94 ± 6.1 | 65.8 ± 7.6 | 151 ± 1.2 |
| CN(C)CCC(c1ccccc1)c1ccccn1.O=C(O)C=CC(=O)O (stereo not drawn) [Pheniramine Maleate] | 111 ± 10 | 123 | 108 ± 34 | 101 | 94.008 ± 0.0093 | 132 | 117 ± 27 | 97.8 ± 24 | 124 ± 14 |
| CCCCS(=O)(=O)NC(Cc1ccc(OCCCCC2CCNCC2)cc1)C(=O)O.Cl.O (stereo not drawn) [Tirofiban hydrochloride monohydrate] | 119 ± 1.7 | 123 | 107 ± 8.2 | 106 | 135 ± 8.5 | 101 | 91.9 ± 7.1 | 99.1 ± 24 | 113 ± 22 |
| Clc1ccc(CCC(Cn2ccnc2)Sc2c(Cl)cccc2Cl)cc1.O=[N+]([O-])O (stereo not drawn) [Butoconazole nitrate] | 67.2 ± 44 | 99.5 | 36.7 ± 9.7 | 143 | 39.6 ± 1.4 | 186 | 74.6 ± 3.6 | 53.8 ± 16 | 190 ± 7.9 |
| CCCNC1CCc2nc(N)sc2C1.Cl.Cl.O (stereo not drawn) [Pramipexole 2HCl Monohydrate] | 126 ± 3.4 | 131 | 107.2 ± 0.44 | 110 | 97.4 ± 1.9 | 138 | 103 ± 16 | 94.3 ± 11 | 103 ± 4.9 |
| CO[C@H]1/C=C/O[C@@]2(C)Oc3c(C)c(O)c4c(c3C2=O)C(=O)/C(=C/NN2CCN(C)CC2)C(=C4O)NC(=O)/C(C)=C/C=C/[C@H](C)[C@H](O)[C@@H](C)[C@@H](O)[C@@H](C)[C@H](OC(C)=O)[C@@H]1C [Rifampin] | 86.5 ± 29 | 133 | 85.8 ± 2.5 | 94.5 | 108 ± 16 | 145 | 82.91 ± 0.51 | 64 ± 0.77 | 94.88 ± 0.76 |
| O=C1NC([O-])=NC1(c1ccccc1)c1ccccc1.[Na+] [Phenytoin sodium] | 97.2 ± 10 | 142 | 96.6 ± 14 | 101 | 104 ± 9.4 | 114 | 91.6 ± 8.2 | 105 ± 7.8 | 118 ± 8.7 |
